PMK inhibit – S. pneumoniae PMK inhibition. purified PMK, PK/LDH-coupled NADH absorbance 340 nm. inhibition, % at 10 µM. 65,000 compounds, 0.49% hits. AID 539;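 active = top-ranked compounds by inhibition in the single 10 µM screen, taking a fixed number of the strongest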
Autofluor 339 – intrinsic fluorescence of library compounds, ex339/em460 – biochemical, MLSMR library, data from DPM-DC assay, artefact control, profiling panel. compound autofluorescence, ex339/em460 nm, NADH buffer; stronger effect = higher value; 1 = no-compound wells, NADH background. fluorescence fold increase at 10 µM. 65,000 compounds, 5.5% hits. AID 709;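 active = at 10 µM, mean starting fluorescence two-fold or more over control wells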;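 note: signal is the first read of a kinetic run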
A340 absorber – compounds absorbing at 340 nm. compound absorbance at 340 nm, fold over control. fold change at 10 µM. 65,000 tested, under 10 active. AID 708;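 active = at 10 µM dose, initial 340 nm absorbance at least 2 fold that of control wells; inactive = change under 2 fold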;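 note: initial absorbance extrapolated from kinetic A340 decline of NADH oxidation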
NADH coupling – inhibition of NAD/NADH coupling enzymes, library profiling. coupled PK/LDH NADH assays, four targets. IC50, µM (series often up to 10 µM). 65,000 compounds, 0.02% hits;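 active = single-dose screening hits from any of four coupled enzyme assays that gave an IC50 when retested across doses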;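 note: the DPM-DC format reads NADH fluorescence rather than 340 nm absorbance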
MK inhibit – blocks S. pneumoniae mevalonate kinase. inhibition, % at 10 µM. purified MK, PK/LDH-coupled NADH absorbance 340 nm. 65,000 compounds, 0.48% hits;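 active = ranked among the strongest by inhibition in the single 10 µM screen, a fixed top-ranked set picked for dose follow-up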
DPM-DC inhibit – inhibitors of Streptococcus pneumoniae diphosphomevalonate decarboxylase; calls only at 10 µM; 65,000 compounds, 0.49% hits; purified DPM-DC, PK/LDH coupled NADH fluorescence; AID 556;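 active = the 320 compounds with the highest percent inhibition in the single-dose primary screen, excluding strongly autofluorescent ones, cut at about 32% in these data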;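 note: kinetic rate of NADH fluorescence loss reporting ADP formed by the decarboxylase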
Hits are given with their value; n = inactive; x = no result shown; + = active, no number. This is a sample that favours compounds with a hit; in the whole collection about 6.5% have one here.

SMILES	PMK inhibit	Autofluor 339	A340 absorber	NADH coupling	MK inhibit	DPM-DC inhibit
CCCCNC(=O)c1cc2c(=O)n3cccc(C)c3nc2n1C	n	2.1	n	n	n	x
CCOC(=O)c1[nH]c2ccc(OC)cc2c1NC(=O)CCN1CCCC(C)C1 (centres undefined)	n	2.2	n	n	x	x
CC(C)n1c(SCC(=O)N2CCCc3ccccc32)nc2c1c(=O)n(C)c(=O)n2C	n	n	n	n	n	n
O=C(Cc1ccccc1)Nc1ccc2oc(-c3cccnc3)nc2c1	n	2.3	n	n	n	x
CCCCC1CC1C(=O)Nc1ccc(OC)c(OC)c1 (centres undefined)	n	n	n	n	n	n
CCC(=O)Nc1cccc(-c2nc3ccccc3o2)c1	n	n	n	n	n	n
CCn1c(SCC(=O)N2CCN(c3ccccc3F)CC2)nnc1-c1ccoc1C	n	n	n	n	n	n
Nc1nc2nccc(-c3ccc(Cl)cc3)n2n1	n	3.8	n	n	n	x
COc1ccc(N2CCN(C3CC(=O)NC3=O)CC2)cc1 (centres undefined)	n	n	n	n	n	n
CC1CN(C(=O)c2cccs2)CCN1C(=O)c1cccs1 (centres undefined)	n	n	n	n	n	n
COC(=O)Nc1nnc(-c2ccncc2)s1	n	3.7	n	n	n	x
Nc1nc(N2CCN(C/C=C/c3ccccc3)CC2)nc2ccccc12	n	n	n	n	n	n
N#Cc1ccccc1OCC(=O)Nc1c(C(=O)C2CC2)oc2ccccc12	n	2.6	n	n	n	n
CC(C)c1cc(C(F)(F)F)n2nc(C(=O)Nc3ccc4c(c3)OCO4)cc2n1	n	n	n	n	n	n
CN(C)c1ccc(C(c2nnnn2C2CCCCC2)N2CCN(C(=O)c3ccco3)CC2)cc1 (centres undefined)	n	n	n	n	n	n
COc1ccc(-c2cn3cccnc3n2)cc1NC(=O)CC(C)C	n	5.2	n	n	n	x
CCCCCn1c(CN2CCN(C)CC2)nc2c1c(=O)n(C)c(=O)n2C	n	n	n	n	n	n
CCc1cc(C(=O)OC)c(NC(=O)c2cc(Br)cs2)s1	n	2.2	n	n	n	n
CCCc1cc(=O)oc2cc(Oc3ncccn3)ccc12	n	3.39	n	n	n	n
CC(C)(C)S(=O)(=O)c1ccc2nc3c(n2c1)CCCC3	n	3.9	n	n	n	x
N#Cc1nc(-c2ccccc2Cl)oc1N1CCOCC1	n	2.05	n	n	n	x
CCN1CCN(C(c2ccc(F)cc2)c2nnnn2Cc2cccs2)CC1 (centres undefined)	27.0	n	n	n	n	n
COc1ccc(-c2cc(C(F)(F)F)n3ncc(C(=O)NCC4CCCO4)c3n2)cc1 (centres undefined)	n	3	n	n	n	x
CCC(C)(C)NC(=O)C(OC(=O)c1cc2sccc2n1C)c1ccc(OC)cc1 (centres undefined)	n	n	n	n	n	n
CC12C=CC3(CN(Cc4ccccc4)C(=O)C3C1C(=O)NC1CC1)O2 (centres undefined)	28	n	n	n	n	n
SMILES	PMK inhibit	Autofluor 339	A340 absorber	NADH coupling	MK inhibit	DPM-DC inhibit
CNC(=O)CC(C(=O)O)c1ccc(OCC(C)C)cc1 (centres undefined)	n	n	n	n	n	n
C=CCOn1c(=O)c(=O)n(OCc2ccccc2)c2ccccc21	n	n	n	n	n	n
Nc1c(S(=O)(=O)c2cccs2)c2nc3ccccc3nc2n1/N=C/c1cccc(O)c1	n	4	n	n	n	x
CC(=O)C(C)Oc1ccc2c3c(c(=O)oc2c1)CCCC3 (centres undefined)	n	2.07	n	n	n	x
CCOC(=O)Nc1nnc(-c2ccccc2OC)s1	n	2.8	n	n	n	x
Cc1cccn2c(=O)c3cc(C#N)c(=O)n(Cc4cccnc4)c3nc12	n	3.8	n	n	n	x
COc1cccc(OC)c1C(=O)N1CCN(Cc2ccccc2C(F)(F)F)CC1	n	n	n	n	n	n
CCC(C(=O)N1CCc2ccccc2C1)n1nc(C)n2c(cc3occc32)c1=O (centres undefined)	n	n	n	n	n	n
Cc1ccc2c(c1)-c1cc(C)nn1C(c1ccc3c(c1)OCO3)N2 (centres undefined)	n	n	n	n	n	n
Cc1cc2n(n1)C(c1ccc3c(c1)OCO3)Nc1ccccc1-2 (centres undefined)	n	2.28	n	n	n	n
COc1ccc(C2(O)CCN(C(=O)c3ccc4c(c3)OCO4)CC2)cc1	n	n	n	n	n	n
CCCOc1ccc(-c2nc(C#N)c(N3CCN(CC)CC3)o2)cc1	n	3.4	n	n	n	x
